# Screening results deposited in PubChem BioAssay by National Center for Advancing Translational Sciences (NCATS).
# Most compounds without a hit are left out; they make up all but 9.2% or so of the library.
# Rab9 promoter act: qHTS Assay for Rab9 Promoter Activators. Huh7 Rab9 promoter-luciferase reporter, luminescence, 24 h. Potency, µM (series often up to 9.22 µM), for the others: at the highest dose activation, negative = inhibition, usual class: activators. 320,000 tested, 2.8% active. AID 485297, 2010; also: % of control where 0% means no effect; nearly all actives have a fitted effect of over 60% in size
#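 Cells were plated at 1500 per well in reduced-serum medium with 10% FBS and left 2 h. Compound in DMSO was then added for 24 h at 37 °C. Reporter signal was read by luminescence after 10 min with luciferase detection reagent.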
# ELG1 genotoxic: qHTS screen for small molecules that induce genotoxicity in human embryonic kidney (HEK293T) cells expressing luciferase-tagged ELG1. HEK293T ELG1-luciferase reporter, luminescence, 16 h. Potency, µM (highest dose often 46 µM), for inactives: top-dose activity change, positive = activation, usual class: activators. 330,000 tested, 1.3% active. AID 504466, 2011; also: % of control where 0% means no effect; nearly all actives have a fitted effect of over 60% in size
#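 Luminescence read-out: rising ELG1-luciferase signal, reflecting elevated ELG1 protein under genetic stress, flags genotoxic compounds. Cells were treated for 16 hr at 37 °C before ONE-Glo detection.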
# ELG1 DNA repair: qHTS screen for small molecules that inhibit ELG1-dependent DNA repair in human embryonic kidney (HEK293T) cells expressing luciferase-tagged ELG1. 330,000 tested, 2.3% active. Potency, µM (highest dose often 46.1 µM), for inactives: at the top dose activity change, negative = inhibition, hits mostly inhibitors. HEK293T ELG1-luciferase reporter, luminescence, 16 h; DNA damage induced by 5-fluorouridine; also: % is scaled to controls: 0 for no effect and ±100 for the full control effect; nearly all actives have a fitted effect of over 55% in size
#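 Luminescence from the luciferase reporter, measured 30 min after ONE-Glo reagent at room temperature, was the read-out. Beforehand, 2,000 cells per well were exposed for 16 hr at 37 °C to 5-fluorouridine together with compound or vehicle.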
# FLuc counter: qHTS profiling assay for firefly luciferase inhibitor/activator using purifed enzyme and Km concentrations of substrates (counterscreen for miR-21 project). Luciferin 4-monooxygenase (Photinus pyralis), P08659. purified FLuc, Km substrates, luminescence inhibition. Potency, µM (top dose mostly 57.5 µM), without a hit: at the top dose activity change, negative = inhibition, usual class: inhibitors. 360,000 tested, 6.9% active. AID 588342, 2011;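 also: plate controls were vehicle for no effect and reference inhibitor for full effect; nearly all actives have a fitted effect of over 55% in size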
# Target sequence (P08659 whole entry, looked up): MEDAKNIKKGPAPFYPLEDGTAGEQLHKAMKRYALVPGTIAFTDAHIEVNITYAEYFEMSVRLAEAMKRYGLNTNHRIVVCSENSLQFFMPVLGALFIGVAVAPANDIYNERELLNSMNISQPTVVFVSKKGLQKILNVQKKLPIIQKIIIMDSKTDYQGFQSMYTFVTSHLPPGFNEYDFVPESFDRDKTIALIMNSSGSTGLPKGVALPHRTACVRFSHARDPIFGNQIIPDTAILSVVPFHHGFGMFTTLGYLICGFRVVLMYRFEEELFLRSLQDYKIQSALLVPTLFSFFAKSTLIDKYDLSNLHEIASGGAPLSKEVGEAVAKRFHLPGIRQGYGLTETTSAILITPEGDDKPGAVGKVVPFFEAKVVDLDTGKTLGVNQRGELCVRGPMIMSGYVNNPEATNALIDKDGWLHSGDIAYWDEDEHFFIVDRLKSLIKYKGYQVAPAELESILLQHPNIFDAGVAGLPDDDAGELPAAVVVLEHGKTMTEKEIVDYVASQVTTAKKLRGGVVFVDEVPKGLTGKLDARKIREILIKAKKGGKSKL
#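 Purified P. pyralis luciferase, 10 nM final, with Km-level 10 uM D-luciferin and 10 uM ATP in 50 mM Tris acetate pH 7.5, 10 mM Mg acetate, 0.01% Tween-20, 0.05% BSA; 6-point qHTS titration about 60 µM downward; luminescence read.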
# SMN2 splice up: qHTS Assay for Enhancers of SMN2 Splice Variant Expression; HEK293 SMN2-luciferase splicing reporter, luminescence, 30-36 h; Potency, µM (highest dose often 46.1 µM), without a hit: at the top dose activity change, positive = activation, actives largely listed as activators; 210,000 tested, 2.8% active; AID 1458, 2008; also: % of control where 0% means no effect; nearly all actives have a fitted effect of over 55% in size
#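 HEK293 cells carry an SMN2 […]–luciferase reporter in which exon 7 inclusion puts luciferase in frame. Cells were plated 10-12 h before compound addition, then incubated 30-36 h at 37C. ONE-Glo luminescence was read; sodium butyrate at 4.5 mM final served as control.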
# NPC1 promoter act: qHTS Assay for NPC1 Promoter Activators. Huh7 NPC1 promoter luciferase reporter, 24 h. 320,000 tested, 2.4% active. Potency, µM (series often up to 9.22 µM), inactives show top-dose activation, actives largely listed as activators. AID 485313, 2010; also: % of control where 0% means no effect; nearly all actives have a fitted effect of over 60% in size
#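 Luminescence read-out of NPC1 promoter-driven luciferase in stably transfected Huh7 cells; compounds delivered in DMSO and left 24 h at 37C, 5% CO2, qHTS titration format.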
# Starred values were filed as active, the others as inactive; u = inconclusive; x = not tested or not shown; [ ] = another dose, or the depositor's remark. Calls follow the shape of the dose curve; as a rule, active = well fitted curve in the direction sought with a large enough effect; inconclusive = small, poorly fitted or top-dose-only effect, or another doubt; inactive = no such curve, though single readings can be large; an effect the other way counts as inactive or inconclusive. Potency is read from the fitted curve at half-maximal effect.
SMILES,Rab9 promoter act,ELG1 genotoxic,ELG1 DNA repair,FLuc counter,SMN2 splice up,NPC1 promoter act
O=C(NCCC1=CCCCC1)c1ccc(F)cc1,0.45µM*,u,u,2.1µM*,7.1µM*,0.4µM*
O=C(O)c1ccc(NC(=O)c2cn(-c3ccccc3)nc2-c2ccc(Br)cc2)cc1,-5%,0%,3%,3.8µM*,6%,0%
O=C(CSc1nc(-c2ccccc2)cc(C(F)(F)F)n1)c1cccc([N+](=O)[O-])c1,1%,-1%,18µM*,0%,-3%,0%
COc1cc(/C=N/NC(=O)c2cccc([N+](=O)[O-])c2)ccc1OCc1ccccc1,1%,-2%,u,10%,0%,-2%
Cc1cc(C)c(C#N)c(N2CCN(CCOc3ccc(Cl)cc3)CC2)n1,u,4%,18µM*,1%,-26%,0%
Cc1cc(C)c2oc(-c3cccc(N)c3)nc2c1,u,u,u,3.8µM*,x,3.5µM*
Cc1ccc(NC(=O)C2CCCN2S(=O)(=O)c2ccc3nc(-c4ccccc4)[nH]c3c2)cc1C (stereo not drawn),x,x,x,-14%,x,x
Cc1ccc(-c2nc(-c3cc4c([nH]c3=O)CC(C)(C)CC4=O)sc2C)cc1,x,x,x,3%,3%,x
CCOc1ccccc1C(=O)N(Cc1ccc(N(C)C)cc1)Cc1ccco1,x,x,x,-19%,-3%,x
NC(=O)c1sc2nc3c(cc2c1N)CCCCCC3,u,-1%,u,19µM*,x,2.5µM*
CC(C)=C(NC(=O)c1ccccc1)C(=O)N/N=C/c1ccc(O)cc1,1%,10%,u,17µM*,19%,-1%
COc1ccc(C(=O)O)cc1NC(=S)NC(=O)C(c1ccccc1)c1ccccc1,0%,3%,1%,-1%,x,-3%
Cc1c(Cl)cccc1NC(=O)Cn1cnc2nc3c(cc2c1=O)CCCC3,x,x,x,1%,x,x
Cc1ccc(OCc2ccc(C(=O)Nc3nccs3)o2)cc1C,u,-1%,u,17µM*,32%,u
CCc1ccccc1NC(=O)N1CCN(c2cc(-c3noc(C)n3)ccc2C)CC1,x,x,x,1%,x,x
O=C1c2ccccc2NC(c2ccco2)N1/N=C/c1ccco1 (stereo not drawn),u,13%,u,-5%,u,22%
COc1cc(SC)ccc1C(=O)Nc1ccccc1,28%,u,u,6.7µM*,u,8%
Cc1cc(C)c(CN2C(=O)c3ccccc3S(=O)(=O)c3ccc(C(=O)OCC4CCCO4)cc32)c(C)c1 (stereo not drawn),x,x,x,-2%,x,x
COc1ccc2[nH]c(=O)c(CN(C(=O)c3cccc(Cl)c3)c3ccccc3OC)cc2c1,x,x,x,5%,13%,x
O=C(c1cccc(F)c1)N1CCC2(CCN(Cc3ccncc3)CC2)CC1,x,x,x,x,-7%,x
CS(=O)(=O)N1CCN(c2ccc(NC(=S)NC(=O)c3cccs3)cc2)CC1,-8%,3%,16%,-2%,x,3%
Cc1ccc(-c2cc(C(=O)Nc3nn[nH]n3)c3ccccc3n2)cc1,3%,-2%,14%,3.8µM*,-10%,7%
O=C(Nc1ccc2nc(-c3ccco3)c(-c3ccco3)nc2c1)NC1CC1,28%,0%,u,6µM*,-19%,18%
COc1ccc(-c2nc3ccccc3s2)cc1NC(=O)COc1cccc(C)c1,x,x,x,u,2.8µM*,x
O=C(COC(=O)c1cccnc1Cl)c1ccc(Cl)s1,x,-1%,4%,x,x,x
Cc1cccc(C(=O)O/N=C/c2c(Cl)n(C)c3ccccc23)c1,1%,-1%,2%,u,5%,-1%
CCC(CC)C(=O)Nc1cccc(C(=O)Nc2ccc3c(c2)OCO3)c1,18%,11%,u,u,8.9µM*,27%
